# Source: ChEMBL document CHEMBL3988442, “University of Dundee, Small-Polar-MMV Screening Library” (2021)
# Molecular target: Shiga toxin 2 (Escherichia coli O157:H7) (UniProt P09385+P09386)
# Assay: E. coli 0.157:H7 Shiga Toxin SOP - stx2 screening assay
# Assay type: functional
# Design: scale not given: direction of the effect not stated beside the values
# Conditions: 30 µM
row,SMILES,Percent Effect [%]
1,O=C(NCC1CCCO1)c1c(-n2cnnn2)sc2c1CCC2 (centres undefined),2.95
2,Cc1ncsc1C(=O)NCCSCc1cccs1,-24.7
3,Cc1cccc(CN2C(=O)CCC23CCN(Cc2cccn2C)CC3)n1,0.0983
4,CCc1nc(CN(C)C2CCN(CCn3cc(C#N)cn3)C2)no1 (centres undefined),9.46
5,Cn1cnnc1S(=O)(=O)C1CCN(S(=O)(=O)C2CC2)CC1,-7.38
6,Cn1cc(CNCC2Cn3nnc(-c4ccccc4)c3CO2)cn1 (centres undefined),-42.7
7,COc1ccc(C)cc1C(C)NC(=O)NCCCn1cncn1 (centres undefined),-12.9
8,O=C(CN1CCC(c2cccc(F)c2)C1)NCc1ccco1 (centres undefined),-21.6
9,CCc1nc(C2CCCN2C(=O)c2c[nH]c(C)n2)no1 (centres undefined),0.205
10,CSCc1cccc(S(=O)(=O)NCCCn2ccnc2)c1,-15.1
11,CC(=O)NCC(=O)N1C[C@H](OCc2cccnc2)[C@H]2COC[C@H]21,-22.3
12,Cc1nc(C)n(CC2CCCN(c3ncnc4c3CCC4)C2)n1 (centres undefined),15.3
13,CNC(=O)C(NC(=O)c1nccn2ccnc12)c1ccc(F)c(F)c1 (centres undefined),14.2
14,Cc1cc(OCC(=O)NC(C)c2ccc(N3CCOCC3)cc2)no1 (centres undefined),-21.7
15,Cc1cc(C)n(C2CCCN(C(=O)COCC(F)(F)F)C2)n1 (centres undefined),-2.74
16,CCOc1ccc(S(=O)(=O)NCc2cccnc2N(C)C)cc1,-16.7
17,Cc1ccc(Cc2cnc(NC(=O)C3CNC(=O)N3)s2)cc1F (centres undefined),-17.9
18,Cc1nccn1C1CCCN(C(=O)c2ccc3c(c2)NC(=O)CO3)C1 (centres undefined),24.5
19,c1cncc(CN2CCc3ncnc(C4CCOC4)c3CC2)c1 (centres undefined),-17.7
20,CN(C)C(=O)CO[C@H]1CN(Cc2ccc(F)cc2)[C@@H]2CCCO[C@H]12,-22

row,SMILES,Percent Effect [%]
1,c1ccc(-c2noc(CN3CCc4cncnc4C3)n2)nc1,-24.6
2,CCOc1ccc(Cl)c(C(=O)N(C)C)n1,-62.5
3,O=C(Cn1ccnc1)N1C[C@@H]2CC[C@H](Oc3ccccc3)[C@@H]2C1,2.5
4,CCOCC(O)CN1CCN(C(=O)C2CC2)CC1 (centres undefined),21.4
5,COC(=O)c1sccc1NC(=O)C1CCCN1C(=O)c1ccco1 (centres undefined),-12.3
6,COc1cccc(CC2CN(C3CCN(C(C)=O)CC3)CCO2)c1 (centres undefined),-26
7,NC(=O)c1ccc2c(c1)nc1n2CCN(Cc2ccco2)C1,-31.5
8,CN(CC(=O)NC1(C#N)CCCC1)C1CCCN(c2cccnn2)C1 (centres undefined),21.9
9,CCc1nc(CC(=O)Nc2cnn(CC3CCCO3)c2)cs1 (centres undefined),-10.7
10,O=C(NCc1cc[nH]n1)N1CCN(c2ccccc2Cl)CC1,11.5
11,Cc1csc(N2CCN(C(=O)Cc3ccc(C)s3)CC2)n1,12.2
12,CN(C(=O)Cn1nc(-c2ccc(F)cc2)oc1=O)C1CCS(=O)(=O)C1 (centres undefined),-7.66
13,O=C(NCC1CC1)C1CN(C(=O)c2ccncc2)CC12CCOCC2 (centres undefined),-21.5
14,CC(=O)N1CCC(CN2CCN(Cc3nccn3C)C(C)C2)CC1 (centres undefined),18.6
15,O=C(C1=CCCC1)N1CCC[C@]2(C[C@@H](OCc3ccncc3)CO2)C1,-14.6
16,O=C(CN1CCCCC1C1OCCO1)Nc1ccc(F)c(F)c1 (centres undefined),3.89
17,O=S(=O)(Cc1ccccc1)NCc1ccco1,4.92
18,COC(=O)CCC(=O)N1CCC2(CN(Cc3cccc(F)c3)C2)C1,2.07
19,Cc1ccc(SCC(=O)NS(=O)(=O)c2ccc3c(c2)OCCO3)cc1,21.2
